# Results taken from PubChem BioAssay (EPA / NIEHS).
# Results filed as inconclusive are left out. Calls of active or inactive are those of the source. Rule for the calls, unless noted: active = hit-call score of the fitted dose curve at least 0.9, where 1 is the maximum; inactive = score below 0.9.
# How the values were obtained:
# [1] = ATG_M_61_CIS: Attagene CIS-FACTORIAL HepG2 Assay for M61 Transcription Factor (Internal Marker) (AID 2282937); conditions: HepG2 Attagene CIS-FACTORIAL M61 internal marker reporter; actives raise or lower the signal
# In short: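 Human liver HepG2, transient MRTU transfection (cis promoter elements), 24 h compound. Total RNA → oligo(dT) RT → PCR → FAM label → HpaI → CE. Internal background marker; bidirectional fitting, DMSO = baseline.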
# [2] = ATG_GRE_CIS: Attagene CIS-FACTORIAL HepG2 Assay for human Glucocorticoid Response Elements (GRE) (AID 2282947); conditions: HepG2 GRE cis-reporter, Attagene multiplex mRNA; actives raise or lower the signal
# In short: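 HepG2 cells transiently transfected with multiple cis-promoter reporter units measure endogenous TF activity; 24 h compound exposure. Reporter mRNA quantified by RT-PCR, FAM labelling, HpaI digestion and capillary electrophoresis; bidirectional fit vs DMSO baseline.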
# [3] = target: Hepatocyte nuclear factor 6 (Homo sapiens) (UniProt Q9UBC0); test: ATG_HNF6_CIS: Attagene CIS-FACTORIAL HepG2 Assay for human Hepatocyte Nuclear Factor 6 (HNF6) (AID 2282952); conditions: HepG2 Attagene cis-factorial HNF6 reporter transcription; actives raise or lower the signal
# In short: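 Reporter mRNA induction or loss in HepG2 after 24 h exposure; transient cis-MRTU transfection; fragments quantified by capillary electrophoresis; bidirectional analysis, DMSO as negative control.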
# [4] = ATG_MRE_CIS: Attagene CIS-FACTORIAL HepG2 Assay for human Metal Responsive Element (MRE) (AID 2282954); conditions: HepG2 MRE cis-reporter transcription, Attagene multiplex; actives raise or lower the signal
# In short: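 HepG2 cells transiently transfected with multiple cis-element reporter units measure endogenous MTF1-driven transcription. After 24 h compound exposure, reporter mRNA is quantified by RT-PCR with 6-FAM labelling, HpaI digestion and capillary electrophoresis; bidirectional fits versus DMSO.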
# [5] = ATG_PBREM_CIS: Attagene CIS-FACTORIAL HepG2 Assay for human Phenobarbital-responsive Enhancer Module (PBREM) (AID 2282955); conditions: HepG2 PBREM cis-reporter, Attagene multiplexed transcription; actives raise or lower the signal
# In short: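 Endogenous transcription factors in human liver HepG2 cells drive a PBREM cis-element reporter, whose transcript level after 24 h treatment is quantified by RT-PCR with capillary electrophoresis; activity fitted in both directions against DMSO.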
# [6] = ATG_RORE_CIS: Attagene CIS-FACTORIAL HepG2 Assay for human RAR-related Orphan Receptor Element (RORE) (AID 2282959); conditions: HepG2 Attagene cis-factorial RORE reporter, mRNA; actives raise or lower the signal
# In short: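 Transient MRTU transfection of human HepG2 liver cells (FuGene 6); 24 h compound exposure; TriZol RNA, oligo(dT) RT, PCR, FAM labeling, HpaI cut, CE fragment analysis. DMSO = negative control/baseline.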
# [7] = target: Hepatocyte nuclear factor 4-alpha (Homo sapiens) (UniProt P41235); test: ATG_HNF4a_TRANS: Attagene TRANS-FACTORIAL HepG2 Assay for human Hepatocyte Nuclear Factor 4 alpha (HNF4a) (AID 2282982; active = hit-call score of the fitted dose curve at least 0.9, where 1 is the maximum); conditions: HepG2 HNF4a transactivation reporter, mRNA readout
# In short: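 HepG2 cells transiently transfected with multiplexed GAL4-UAS reporter units responsive to chimeric NR-GAL4 proteins; compound exposure 24 h. Reporter mRNA quantified by RT-PCR, 6-FAM labelling, HpaI digestion and capillary electrophoresis; gain of signal versus DMSO baseline.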
# [8] = ATG_M_06_TRANS: Attagene TRANS-FACTORIAL HepG2 Assay for M06 Transcription Factor (Internal Marker) (AID 2282983; active = hit-call score of the fitted dose curve at least 0.9, where 1 is the maximum); conditions: HepG2 Attagene TRANS M06 internal marker reporter
# In short: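 Measured by capillary electrophoresis of fluorescently labelled RT-PCR products, this endpoint reflects reporter mRNA in HepG2 cells harbouring exogenous NR-GAL4 reporter constructs after 24 h exposure, with DMSO as baseline.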
# [9] = target: human Peroxisome Proliferator-activated Receptor alpha (PPARa), PPARA (gene 5465) (UniProt Q07869); test: ATG_PPARa_TRANS: Attagene TRANS-FACTORIAL HepG2 Assay for human Peroxisome Proliferator-activated Receptor alpha (PPARa) (AID 2283001; active = hit-call score of the fitted dose curve at least 0.9, where 1 is the maximum)
# In short: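 HepG2 cells transiently transfected with multiplexed GAL4-UAS reporter units and chimeric NR-Gal4 constructs were dosed for 24 h. Reporter mRNA was measured by RT-PCR with fluorescent labelling and capillary electrophoresis; gain of signal fitted against DMSO.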
# [10] = target: Peroxisome proliferator-activated receptor gamma (Homo sapiens) (UniProt P37231); test: ATG_PPARg_TRANS: Attagene TRANS-FACTORIAL HepG2 Assay for human Peroxisome Proliferator-activated Receptor-gamma (PPARg) (AID 2283007; active = hit-call score of the fitted dose curve at least 0.9, where 1 is the maximum)
# In short: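 Transient transfection of HepG2 with GAL4-UAS-driven reporter units; chemical dosing 24 h; total RNA → oligo(dT) RT → PCR with reporter primers → 6-FAM primer extension → HpaI digest 2 h 37 C → capillary electrophoresis. Positive direction vs DMSO.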
# [11] = target: Nuclear receptor subfamily 1 group I member 2 (Homo sapiens) (UniProt O75469); test: ATG_PXR_TRANS: Attagene TRANS-FACTORIAL HepG2 Assay for human Pregnane X Receptor (PXR) (AID 2283008; active = hit-call score of the fitted dose curve at least 0.9, where 1 is the maximum)
# In short: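 HepG2 cells transiently transfected with GAL4-UAS reporter units and PXR-Gal4 chimera, exposed 24 h. Reporter mRNA quantified by RT-PCR, fluorescent labelling, HpaI digestion and capillary electrophoresis; gain of signal vs DMSO.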
# [12] = target: human Retinoid X Receptor beta (RXRb), RXRB (gene 6257) (UniProt P28702); test: ATG_RXRb_TRANS: Attagene TRANS-FACTORIAL HepG2 Assay for human Retinoid X Receptor beta (RXRb) (AID 2283013; active = hit-call score of the fitted dose curve at least 0.9, where 1 is the maximum)
# In short: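 Multiplexed TRANS reporter assay in HepG2; 24 h dosing; reporter mRNA by RT-PCR/CE fluorescence; gain-of-signal relative to DMSO.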
# [13] = target: Cellular tumor antigen p53 (Homo sapiens) (UniProt P04637); test: TOX21_p53_BLA_p2_ratio: Tox21 HCT-116 p53 Agonism Beta-lactamase Assay, Ratio, Phase 2 (AID 2283592; active = hit-call score of the fitted dose curve at least 0.9, where 1 is the maximum)
# In short: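 An inducible beta-lactamase reporter in HCT116 cells signals p53 pathway activation. After 16 h chemical exposure at 37C, cells load CCF4-AM substrate for 2 h at room temperature; activity is the cleaved/uncleaved emission ratio relative to DMSO.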
# [14] = target: Cellular tumor antigen p53 (Homo sapiens) (UniProt P04637); test: TOX21_p53_BLA_p5_ratio: Tox21 HCT-116 p53 Agonism Beta-lactamase Assay, Ratio, Phase 5 (AID 2283599; active = hit-call score of the fitted dose curve at least 0.9, where 1 is the maximum)
# In short: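 HCT-116 cells carrying a p53-inducible beta-lactamase reporter were seeded at 4000 cells/well and dosed after 5 h with compound in DMSO (217-fold dilution). After 16 h at 37C, CCF4-AM substrate was added for 2 h, and the 460/530 nm emission ratio was scored as gain-of-signal versus DMSO.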
# [15] = TOX21_p53_BLA_p5_viability: Viability Assessment in the Tox21 HCT-116 p53 Agonism Beta-lactamase Assay, Phase 5 (AID 2283600; active = hit-call score of the fitted dose curve at least 0.9, where 1 is the maximum)
# In short: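 Counter-readout for cytotoxicity: ATP-dependent luminescence from CellTiter-Glo, read in the beta-lactamase wells after 30 min at RT, following a 16 h compound exposure at 37C.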
# [16] = target: Cellular tumor antigen p53 (Homo sapiens) (UniProt P04637); test: TOX21_p53_BLA_p4_ratio: Tox21 HCT-116 p53 Agonism Beta-lactamase Assay, Ratio, Phase 4 (AID 2283601; active = hit-call score of the fitted dose curve at least 0.9, where 1 is the maximum)
# In short: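 HCT116 cells carrying an inducible beta-lactamase reporter were plated at 4000 cells/well, rested 5 h, then exposed to compounds in DMSO (217-fold dilution) for 16 h at 37C. CCF4-AM substrate was loaded 2 h at room temperature; 460/530 nm emission ratio scored gain-of-signal versus DMSO.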
# [17] = target: Paired box protein Pax-6 (Homo sapiens) (UniProt P26367); test: ATG_Pax6_CIS: Attagene CIS-FACTORIAL HepG2 Assay for human Paired Box 6 (PAX6) (AID 2282956); conditions: HepG2 CIS-FACTORIAL PAX6 reporter transcription, RNA readout; actives raise or lower the signal
# In short: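 HepG2 cells transiently transfected with cis-promoter-driven multiplexed reporter units sensing endogenous transcription factor activity; 24 h chemical exposure. Reporter mRNA quantified by RT-PCR, 6-FAM labelling, HpaI digestion and capillary electrophoresis; bidirectional fit versus DMSO baseline.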
# [18] = target: Myc proto-oncogene protein (Homo sapiens) (UniProt P01106); test: ATG_Myc_CIS: Attagene CIS-FACTORIAL HepG2 Assay for human Myelocytomatosis (Myc) Proto-Oncogene Transcription Factor (AID 2282990); conditions: HepG2, Attagene cis-reporter transcription factor activity; actives raise or lower the signal
# In short: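 DMSO-normalised, bidirectionally fitted reporter mRNA signal. HepG2 cells transfected with cis reporter constructs, treated 24 h; transcripts detected by RT-PCR, 6-FAM primer extension and CE.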
# [19] = ATG_NF_kB_CIS: Attagene CIS-FACTORIAL HepG2 Assay for human Nuclear Factor Kappa B (NF-kB) (AID 2282991); conditions: HepG2 Attagene cis-factorial NF-kB reporter mRNA; actives raise or lower the signal
# In short: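 Transient MRTU transfection of human HepG2 liver cells → 24 h chemical exposure → total RNA, oligo(dT) RT → PCR, 6-FAM primer extension, HpaI digest 2 h 37 C → CE fragment analysis. Bidirectional fitting, DMSO negative control.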
# [20] = target: Cellular tumor antigen p53 (Homo sapiens) (UniProt P04637); test: TOX21_p53_BLA_p3_ratio: Tox21 HCT-116 p53 Agonism Beta-lactamase Assay, Ratio, Phase 3 (AID 2283596; active = hit-call score of the fitted dose curve at least 0.9, where 1 is the maximum)
# In short: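 HCT116 p53-bla cells (4000/well) given compound in DMSO (217-fold dilution) after 5 h, incubated 16 h at 37C. CCF4-AM substrate 2 h at room temperature; 460/530 nm emission ratio, gain fitted against DMSO.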
# Chain of human Retinoid X Receptor beta (RXRb), RXRB (gene 6257) (P28702 whole entry, looked up): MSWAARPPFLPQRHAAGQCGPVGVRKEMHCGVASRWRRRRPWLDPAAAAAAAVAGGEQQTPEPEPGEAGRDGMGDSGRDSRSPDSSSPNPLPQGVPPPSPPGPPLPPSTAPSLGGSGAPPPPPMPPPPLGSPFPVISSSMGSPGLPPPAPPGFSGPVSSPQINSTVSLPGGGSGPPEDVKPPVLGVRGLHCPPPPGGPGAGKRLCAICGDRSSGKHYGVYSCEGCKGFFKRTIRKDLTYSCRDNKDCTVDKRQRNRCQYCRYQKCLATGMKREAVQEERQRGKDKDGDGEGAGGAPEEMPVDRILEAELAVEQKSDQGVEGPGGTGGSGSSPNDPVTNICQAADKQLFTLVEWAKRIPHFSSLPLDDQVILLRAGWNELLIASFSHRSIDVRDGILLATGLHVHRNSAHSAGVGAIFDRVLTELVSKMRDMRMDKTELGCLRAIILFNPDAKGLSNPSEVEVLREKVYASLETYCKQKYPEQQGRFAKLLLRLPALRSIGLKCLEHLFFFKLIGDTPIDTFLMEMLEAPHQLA
# Chain of Hepatocyte nuclear factor 6 (Homo sapiens) (Q9UBC0 whole entry, looked up, the tested form may be a part): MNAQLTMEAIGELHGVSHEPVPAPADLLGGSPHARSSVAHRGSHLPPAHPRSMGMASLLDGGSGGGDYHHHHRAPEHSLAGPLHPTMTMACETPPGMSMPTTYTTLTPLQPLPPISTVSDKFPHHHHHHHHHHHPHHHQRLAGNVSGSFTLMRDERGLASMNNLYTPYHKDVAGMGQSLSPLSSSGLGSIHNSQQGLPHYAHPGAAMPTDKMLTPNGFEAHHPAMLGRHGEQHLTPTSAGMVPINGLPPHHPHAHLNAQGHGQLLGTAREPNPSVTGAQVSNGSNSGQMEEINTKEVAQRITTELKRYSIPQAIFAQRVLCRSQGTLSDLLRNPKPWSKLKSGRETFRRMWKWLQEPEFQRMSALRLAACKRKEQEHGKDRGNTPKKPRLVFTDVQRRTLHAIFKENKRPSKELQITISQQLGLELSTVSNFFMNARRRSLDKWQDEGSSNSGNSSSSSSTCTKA
# Chain of human Peroxisome Proliferator-activated Receptor alpha (PPARa), PPARA (gene 5465) (Q07869 whole entry, looked up, the tested form may be a part): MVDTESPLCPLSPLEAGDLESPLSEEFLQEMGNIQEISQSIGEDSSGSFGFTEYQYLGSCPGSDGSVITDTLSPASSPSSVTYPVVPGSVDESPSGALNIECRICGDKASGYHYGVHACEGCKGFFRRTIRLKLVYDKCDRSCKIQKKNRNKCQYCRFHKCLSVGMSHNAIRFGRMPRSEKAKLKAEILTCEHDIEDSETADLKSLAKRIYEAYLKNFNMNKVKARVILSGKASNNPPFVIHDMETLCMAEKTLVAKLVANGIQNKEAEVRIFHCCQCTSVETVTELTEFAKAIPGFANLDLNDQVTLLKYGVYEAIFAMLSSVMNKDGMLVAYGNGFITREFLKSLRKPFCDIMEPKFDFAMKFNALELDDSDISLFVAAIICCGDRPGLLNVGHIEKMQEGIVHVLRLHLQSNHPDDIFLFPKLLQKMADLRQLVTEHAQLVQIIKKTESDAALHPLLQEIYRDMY
# Chain of Nuclear receptor subfamily 1 group I member 2 (Homo sapiens) (O75469 whole entry, looked up, the tested form may be a part): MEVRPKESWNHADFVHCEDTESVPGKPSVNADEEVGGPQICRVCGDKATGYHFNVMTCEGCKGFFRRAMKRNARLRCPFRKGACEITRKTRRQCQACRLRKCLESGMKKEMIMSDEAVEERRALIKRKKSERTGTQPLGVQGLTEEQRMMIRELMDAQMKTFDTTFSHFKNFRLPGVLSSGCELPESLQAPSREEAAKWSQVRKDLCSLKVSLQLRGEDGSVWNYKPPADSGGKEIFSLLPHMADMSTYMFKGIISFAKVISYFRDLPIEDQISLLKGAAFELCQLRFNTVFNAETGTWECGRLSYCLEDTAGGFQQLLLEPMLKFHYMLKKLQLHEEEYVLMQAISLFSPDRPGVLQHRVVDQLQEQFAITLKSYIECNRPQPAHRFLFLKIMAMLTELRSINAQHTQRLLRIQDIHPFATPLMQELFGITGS
# Chain of Myc proto-oncogene protein (Homo sapiens) (P01106 whole entry, looked up): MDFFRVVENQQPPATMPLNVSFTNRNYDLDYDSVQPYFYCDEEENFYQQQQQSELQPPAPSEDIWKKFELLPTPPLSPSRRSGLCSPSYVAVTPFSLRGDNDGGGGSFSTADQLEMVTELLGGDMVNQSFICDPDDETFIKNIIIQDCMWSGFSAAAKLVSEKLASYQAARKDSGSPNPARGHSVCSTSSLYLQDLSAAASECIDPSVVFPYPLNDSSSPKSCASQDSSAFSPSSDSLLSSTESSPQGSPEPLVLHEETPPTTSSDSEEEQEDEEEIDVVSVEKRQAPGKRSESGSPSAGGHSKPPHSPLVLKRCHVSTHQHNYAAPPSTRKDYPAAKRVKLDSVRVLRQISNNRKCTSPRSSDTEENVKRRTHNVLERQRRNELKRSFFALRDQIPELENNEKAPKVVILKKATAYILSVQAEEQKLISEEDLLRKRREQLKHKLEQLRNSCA
# Chain of Cellular tumor antigen p53 (Homo sapiens) (P04637 whole entry, looked up): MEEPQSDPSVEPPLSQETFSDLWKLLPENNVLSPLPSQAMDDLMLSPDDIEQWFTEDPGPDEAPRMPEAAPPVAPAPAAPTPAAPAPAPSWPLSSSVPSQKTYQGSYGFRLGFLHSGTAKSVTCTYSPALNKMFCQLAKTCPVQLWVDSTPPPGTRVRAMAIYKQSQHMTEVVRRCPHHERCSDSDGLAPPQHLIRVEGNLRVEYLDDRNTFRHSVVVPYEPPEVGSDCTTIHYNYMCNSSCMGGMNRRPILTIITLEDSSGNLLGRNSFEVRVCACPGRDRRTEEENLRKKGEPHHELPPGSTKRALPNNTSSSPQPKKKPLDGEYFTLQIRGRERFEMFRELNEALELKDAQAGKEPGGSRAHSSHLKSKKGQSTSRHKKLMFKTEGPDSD
# Chain of Peroxisome proliferator-activated receptor gamma (Homo sapiens) (P37231 whole entry, looked up, the tested form may be a part): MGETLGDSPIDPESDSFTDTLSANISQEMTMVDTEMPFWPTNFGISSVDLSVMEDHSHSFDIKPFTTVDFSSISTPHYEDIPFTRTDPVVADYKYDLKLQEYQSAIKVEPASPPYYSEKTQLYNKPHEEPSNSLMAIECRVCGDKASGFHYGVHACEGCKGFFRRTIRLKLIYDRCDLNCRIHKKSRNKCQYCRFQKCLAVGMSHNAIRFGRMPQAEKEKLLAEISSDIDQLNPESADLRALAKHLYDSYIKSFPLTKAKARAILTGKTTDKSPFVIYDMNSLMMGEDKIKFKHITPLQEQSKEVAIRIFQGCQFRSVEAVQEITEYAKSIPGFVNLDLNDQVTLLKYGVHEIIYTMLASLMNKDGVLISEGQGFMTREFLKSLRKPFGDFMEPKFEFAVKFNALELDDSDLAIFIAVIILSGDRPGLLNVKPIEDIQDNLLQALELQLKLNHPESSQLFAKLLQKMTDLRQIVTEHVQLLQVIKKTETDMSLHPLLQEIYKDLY
# Chain of Paired box protein Pax-6 (Homo sapiens) (P26367 whole entry, looked up): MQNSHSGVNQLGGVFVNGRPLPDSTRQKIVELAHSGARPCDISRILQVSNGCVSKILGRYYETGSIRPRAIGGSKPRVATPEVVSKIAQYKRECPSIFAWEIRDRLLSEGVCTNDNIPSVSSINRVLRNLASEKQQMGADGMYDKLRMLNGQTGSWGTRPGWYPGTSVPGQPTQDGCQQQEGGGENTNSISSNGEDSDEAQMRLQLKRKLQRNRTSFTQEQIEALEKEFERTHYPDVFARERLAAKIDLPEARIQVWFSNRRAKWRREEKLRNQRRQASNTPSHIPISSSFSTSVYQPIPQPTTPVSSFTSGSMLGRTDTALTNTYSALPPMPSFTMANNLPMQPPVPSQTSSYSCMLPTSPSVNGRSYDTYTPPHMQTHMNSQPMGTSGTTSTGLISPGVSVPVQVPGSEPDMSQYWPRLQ
# Chain of Hepatocyte nuclear factor 4-alpha (Homo sapiens) (P41235 whole entry, looked up, the tested form may be a part): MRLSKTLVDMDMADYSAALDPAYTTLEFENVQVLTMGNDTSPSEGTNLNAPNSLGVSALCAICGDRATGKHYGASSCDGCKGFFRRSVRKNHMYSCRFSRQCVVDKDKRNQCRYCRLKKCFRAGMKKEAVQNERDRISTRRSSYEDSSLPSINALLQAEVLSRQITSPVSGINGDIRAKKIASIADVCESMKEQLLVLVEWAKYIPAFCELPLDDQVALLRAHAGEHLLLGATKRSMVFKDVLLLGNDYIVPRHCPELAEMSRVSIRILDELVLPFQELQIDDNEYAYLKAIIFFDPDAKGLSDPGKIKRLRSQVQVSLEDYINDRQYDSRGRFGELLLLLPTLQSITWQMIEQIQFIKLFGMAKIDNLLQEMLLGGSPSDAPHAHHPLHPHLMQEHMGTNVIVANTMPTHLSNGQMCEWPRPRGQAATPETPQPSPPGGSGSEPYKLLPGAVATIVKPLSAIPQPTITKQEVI
smiles,measurement,setting,value
O=c1c2ccccc2c(=O)c2c1cc(Cl)c1[nH]c3c([nH]c12)c(Cl)cc1c(=O)c2ccccc2c(=O)c13,outcome,[1],inactive
same,outcome,[2],inactive
same,outcome,[3],inactive
same,outcome,[4],inactive
same,outcome,[5],inactive
same,outcome,[6],inactive
same,outcome,[7],inactive
same,outcome,[8],inactive
same,outcome,[9],inactive
same,AC50,[10],40.5 µM (active)
same,AC50,[11],10.1 µM (active)
same,AC50,[12],138 µM (active)
same,outcome,[13],inactive
same,outcome,[14],inactive
same,outcome,[15],inactive
same,outcome,[16],inactive
CCN(CC)C(=S)S,outcome,[1],inactive
same,outcome,[2],inactive
same,outcome,[3],inactive
same,AC50,[4],71.9 µM (active)
same,outcome,[17],inactive
same,outcome,[8],inactive
same,outcome,[18],inactive
same,outcome,[19],inactive
same,AC50,[10],51.5 µM (active)
same,AC50,[11],3.68 µM (active)
same,outcome,[12],inactive
O=C(NC(=O)c1c(F)cccc1F)Nc1ccc(Oc2ccc(C(F)(F)F)cc2Cl)cc1F,outcome,[1],inactive
same,outcome,[4],inactive
same,outcome,[5],inactive
same,outcome,[17],inactive
same,outcome,[6],inactive
same,outcome,[7],inactive
same,outcome,[19],inactive
same,outcome,[9],inactive
same,AC50,[10],3.59 µM (active)
same,outcome,[11],inactive
same,outcome,[12],inactive
same,outcome,[13],inactive
same,outcome,[20],inactive
same,outcome,[15],inactive
same,outcome,[16],inactive
CC(C)C#N,outcome,[1],inactive
same,outcome,[2],inactive
same,outcome,[4],inactive
same,outcome,[5],inactive
same,outcome,[17],inactive
same,outcome,[6],inactive
same,outcome,[7],inactive
same,outcome,[18],inactive
same,outcome,[19],inactive
same,outcome,[9],inactive
same,outcome,[10],inactive
CN1C(=O)CCS(=O)(=O)C1c1ccc(Cl)cc1 (stereo not given),outcome,[1],inactive
same,outcome,[2],inactive
same,outcome,[3],inactive
same,outcome,[4],inactive
same,outcome,[17],inactive
same,outcome,[6],inactive
same,outcome,[7],inactive
same,outcome,[8],inactive
same,outcome,[18],inactive
same,outcome,[19],inactive
same,outcome,[9],inactive
same,outcome,[11],inactive
CCOP(O)OCC,outcome,[1],inactive
same,outcome,[2],inactive
same,outcome,[3],inactive
same,outcome,[4],inactive
same,outcome,[5],inactive
same,outcome,[17],inactive
same,outcome,[6],inactive
same,outcome,[7],inactive
same,outcome,[8],inactive
same,outcome,[18],inactive
same,outcome,[19],inactive
same,outcome,[10],inactive
O=C(CCN1CC1)OCC(CO)(COC(=O)CCN1CC1)COC(=O)CCN1CC1,outcome,[1],inactive
same,outcome,[2],inactive
same,outcome,[3],inactive
same,outcome,[4],inactive
same,outcome,[5],inactive
same,outcome,[7],inactive
same,outcome,[8],inactive
same,outcome,[18],inactive
same,outcome,[19],inactive
same,outcome,[10],inactive
same,outcome,[12],inactive
same,outcome,[20],inactive
same,outcome,[14],inactive
same,outcome,[15],inactive
same,outcome,[16],inactive
Cc1ccc(C)c2ccccc12,outcome,[1],inactive
same,outcome,[3],inactive
same,outcome,[4],inactive
same,outcome,[5],inactive
same,outcome,[17],inactive
same,outcome,[18],inactive
same,outcome,[9],inactive
same,outcome,[10],inactive
same,AC50,[11],51.3 µM (active)
same,AC50,[12],83.3 µM (active)
CC(C)C(=O)Cl,outcome,[1],inactive
same,outcome,[2],inactive
same,outcome,[3],inactive
same,outcome,[4],inactive
same,outcome,[17],inactive
same,outcome,[18],inactive
same,outcome,[19],inactive
same,outcome,[9],inactive
same,outcome,[12],inactive
Nc1cc(Cl)cc(Cl)c1,outcome,[1],inactive
same,outcome,[5],inactive
same,outcome,[17],inactive
same,outcome,[7],inactive
same,outcome,[18],inactive
same,outcome,[19],inactive
same,outcome,[9],inactive
same,outcome,[11],inactive
same,outcome,[12],inactive
same,outcome,[13],inactive
same,outcome,[20],inactive
same,outcome,[14],inactive
same,outcome,[15],inactive
same,outcome,[16],inactive
